Results published in PubChem BioAssay.

The molecules below were run against Tumor necrosis factor receptor superfamily member 10B (Homo sapiens) (UniProt O14763) (assay: caspase-8 TRAIL sensitization, hit retest, confirmation, cell-based, NB7+caspase-8, with/without TRAIL, luminescence panel (AID 651596)). Conditions: NB7 neuroblastoma + caspase-8, TRAIL sensitization, luminescence viability, with TRAIL, mean of runs, at 10 µM, stronger effect = higher value; in the data active = activity above about 50%; inactive = the rest.
Chain of Tumor necrosis factor receptor superfamily member 10B (Homo sapiens) (O14763 whole entry, looked up): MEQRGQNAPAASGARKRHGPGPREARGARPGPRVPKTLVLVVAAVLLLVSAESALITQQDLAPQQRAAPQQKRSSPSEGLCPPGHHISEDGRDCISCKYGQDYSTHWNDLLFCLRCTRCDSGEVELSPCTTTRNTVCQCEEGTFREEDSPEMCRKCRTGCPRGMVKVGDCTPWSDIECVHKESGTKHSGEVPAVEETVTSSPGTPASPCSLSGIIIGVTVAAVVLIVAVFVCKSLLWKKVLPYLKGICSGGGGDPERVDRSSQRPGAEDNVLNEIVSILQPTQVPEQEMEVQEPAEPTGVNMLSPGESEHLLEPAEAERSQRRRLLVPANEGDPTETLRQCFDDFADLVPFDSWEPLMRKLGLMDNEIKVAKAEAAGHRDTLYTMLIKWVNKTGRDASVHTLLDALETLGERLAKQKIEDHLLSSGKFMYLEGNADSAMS

SMILES | activity [%]
CC(=O)n1cc(N(C(=O)CCl)c2ccccc2)c2ccccc21 | 99.6
CCCCn1c(=O)[nH]c(=O)c2c1nc(Cn1ncc(Cl)c(Cl)c1=O)n2CCC | 98.7
COc1ccc(OCC(=O)N/N=C/C=C/c2ccccc2)cc1 | 59.4
COc1ccc(-c2cc(C(=O)N/N=C/c3cccnc3)c3ccccc3n2)cc1 | 45.5
CCC(C)c1ccc(NC(=O)c2ccco2)cc1 (centres undefined) | 81.5
NC(=O)c1ccccc1N/C=C/C(=O)c1ccccc1 | 73.4
Cc1nc(-c2ccc(NC(=O)CC(C)C)cc2)cs1 | 51.7
Nc1nc(CCl)nc(Nc2ccc3ccccc3c2)n1 | 99.1
COc1ccccc1NC(CC(=O)c1ccccc1)C(=O)OCC(=O)c1ccc(C)cc1 (centres undefined) | 65
COc1ccccc1-c1cc(C(=O)NC2CCN(C)CC2)c2ccc(Cl)c(C)c2n1 | 89.2
COc1cccc2sc(N(C)c3ccccc3)nc12 | 58.3
CC(C)(C)OC(=O)NCc1ccc(NC(=O)c2nc[nH]c2C(=O)N[C@@H](Cc2ccccc2)C(=O)OCc2ccccc2)cc1 | 63.8
CN(C)c1cccc(C(=O)N/N=C/c2ccccc2F)c1 | 82.8
CCSc1ccc(-c2ccc(C)cc2)nn1 | 59.6
O=C(CSc1nnc(-c2csc3c2CCCC3)o1)Nc1ccccc1 | 76.4
O=C(NC1=NCCS1)c1cc2ccccc2o1 | 56.6
C(=N\NC1=Nc2cccc3cccc1c23)/c1ccccc1 | 34.3
CSc1cc(-c2ccc(Cl)cc2)n(Cc2ccccc2)c(=O)c1C#N | 72.2
CCOc1ccc(NC(=O)c2ccco2)cc1 | 55.9
CC(NC(=O)CCl)c1ccc(Cl)c(Cl)c1 (centres undefined) | 51

SMILES | activity [%]
N#CC1=C(N)N2C(=C(C#N)C1c1cccc(Br)c1)Nc1ccccc12 (centres undefined) | 55.6
O=C(Nc1ccc(NC(=O)C2CC2)cc1)c1ccco1 | 44
CC(C)c1ccc(/C=c2\sc3n(c2=O)C(N)=C(C#N)C(c2ccc(C(C)C)cc2)C=3C(N)=O)cc1 (centres undefined) | 76.7
CC(C)(C)OC(=O)NCc1ccc(NC(=O)c2nc[nH]c2C(=O)NCCCNC(=O)c2[nH]cnc2C(=O)Nc2ccc(CNC(=O)OC(C)(C)C)cc2)cc1 | 87.7
CSc1ccc(/C=C/C(=O)c2c(O)cc(C)oc2=O)cc1 | 78.7
O=C(OCc1cccc(C(F)(F)F)c1)c1cc(S(=O)(=O)N2CCOCC2)ccc1F | 36.8
CCCCC1CCC(C(=O)N(CCC(C)C)c2c(N)n(CCCC)c(=O)[nH]c2=O)CC1 (centres undefined) | 90.3
CC(C)(C)C(=O)N1CCc2cc(-c3csc(N)n3)ccc21 | 91.8
Cc1ccnc(NC(=S)NC(=O)c2cccs2)c1 | 90
Cc1nc2cc(NC(=O)Nc3cccc([N+](=O)[O-])c3)ccc2n1C | 64.2
CCOC(=O)c1sc2nc3c(SCC(=O)O)cc(C(=O)c4ccccc4O)cn3c(=O)c2c1C | 49.1
Cc1ccc(-c2nc(N/N=C/c3cccnc3)c3ccccc3n2)cc1 | 94.3
O=C(Nc1ccc2c(c1)OCO2)c1ccc2c(c1)OCO2 | 56.3
CCC(C)c1ccc(O)c(NC(=S)NC(=O)c2cccs2)c1 (centres undefined) | 56.5
O=c1oc2ccccc2cc1-c1csc(Nc2nc3c(F)cccc3s2)n1 | 11.9
CC(C)C[C@H](NC(=O)c1nc[nH]c1C(=O)N[C@@H](CC(C)C)C(=O)OC(C)(C)C)C(=O)OC(C)(C)C | 72.4
O=C(Nc1ccc2ccccc2c1)c1ccc(Cl)cc1 | 63.1
Cc1ccc(-c2nc(-c3ccccn3)no2)cc1[N+](=O)[O-] | 60.7
CCOC(=O)c1sc(NC(=O)Nc2ccc(F)cc2)nc1C | 56.6
